Results on seven compounds are retold here after PubChem BioAssay (NCI).

Common to all, as to test: NCI-60 one-dose screen, 48 h (100 = growth as untreated, 0 = no growth, -100 = all killed)
What all share (conditions): 10 µM unless noted

Experiment [1] deals with HCT-15 colon.
Experiment [2] relates to HT29 colon.
Experiment [3] relates to SNB-75 CNS.
Experiment [4] has as its system SNB-19 CNS.
Experiment [5] has as its system U251 CNS.
The test system of experiment [6] is PC-3 prostate.
In experiment [7] the test system is SK-MEL-5 melanoma.
Experiment [8] has as its system UACC-62 melanoma.
Experiment [9] deals with LOX IMVI melanoma.
Experiment [10] has as its system SK-MEL-28 melanoma.
The test system of experiment [11] is SK-MEL-2 melanoma.
The test system of experiment [12] is EKVX NSCLC.
Experiment [13] relates to SN12C renal.
Experiment [14] deals with UO-31 renal.
Experiment [15] deals with TK-10 renal.
The test system of experiment [16] is ACHN renal.
Experiment [17] deals with CAKI-1 renal.
Experiment [18] concerns CCRF-CEM leukemia.
The test system of experiment [19] is MOLT-4 leukemia.

Each structure is given as a SMILES string. The panel holds about 83,000 compounds, 20% with a hit somewhere; the sample as a whole holds those more often.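 In brief: 96-well plates, 48 h treatment, single concentration, percent growth endpoint.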 Unmarked numbers belong to inactive results. Active and inactive are the calls of the source. The calls were made as follows: active = growth percent below 10; inactive = the rest.

Consider `O=C(/C=C(/C=C/c1coc2ccccc12)OB(F)F)/C=C/c1coc2ccccc12`, for which the growth in experiment [1] is 95.1%; in experiment [2], 100%; in experiment [3], 98%; in [4] it was 89.1%; in experiment [5], 84.6%; in [6], 86.2%. Further, the growth was 105% in experiment [7]; 88.9% in [8]; 84.9% in [9]; 101% in experiment [10]; 91.6% in experiment [11]; 108% in experiment [12]. Besides, the growth was 97.4% in experiment [13]; 87.7% in experiment [14]; 117% in [15]; 101% in experiment [16]; 105% in [17]; 72.6% in [18]. Also, in experiment [19], the growth is 85.5%.

In the case of `CC(=O)Nc1cccc(-c2ccc3c(c2)NC(=O)/C3=C\c2ccc[nH]2)c1`, the growth was 27.2% in [1]; 25.6% in [2]; 53.3% in experiment [3]; 69.1% in [4]; 45.6% in experiment [5]; 63.8% in experiment [6]. Also, the growth in experiment [7] was 61.1%; in experiment [8], 48.5%; in [9] it was 35.9%; in experiment [10], 68.3%; in experiment [11], 54.7%; in experiment [12], 35%. The growth in experiment [13] was 56.6%; in experiment [14] it was 25.9%; in [15], 43.2%; in experiment [16], 33.8%; in [17], 33%; in [18], 27%. For the same compound, the growth in [19] was 29.4%.

`CCCOc1ccc(/C=N/Nc2cc(C)nc3ccc(Cl)cc23)cc1`: the growth in [1] is -44.4% (active); in experiment [2], -6.94% (active); in experiment [3] it was 104%; in experiment [4], 58.6%; in experiment [5], -58.3% (active); in [6] it was 48.6%. Also, the growth was 79.9% in [7]; 88.6% in [8]; -95.7% (active) in experiment [9]; 64.8% in [10]; 91.4% in [11]; 72.8% in [12]. Further, the growth in experiment [13] is -10.8% (active); in [14], 7.59% (active); in experiment [15], 102%; in experiment [16] it was 23.3%; in [17], 74.2%; in experiment [18], 2.96% (active). The growth in [19] was -42.5% (active).

As to `Nc1nc(Nc2ccccc2SSc2ccccc2Nc2nc(N)nc(-c3ccc(C(F)(F)F)cc3)n2)nc(-c2ccc(C(F)(F)F)cc2)n1`, the growth was 17.2% in experiment [1]; 93.3% in experiment [2]; 86.2% in experiment [3]; 58% in [4]; 41.2% in experiment [5]; 29.5% in experiment [6]. Further, the growth was 88.9% in [7]; 68.3% in experiment [8]; 27.5% in experiment [9]; 95.6% in experiment [10]; 93.7% in experiment [11]; 44.6% in experiment [12]. For the same compound, the growth in experiment [13] was 57.6%; in experiment [14] it was -84.6% (active); in experiment [15], 95.4%; in [16], 19.9%; in [17], -20.3% (active); in experiment [18], 53.6%. The growth in [19] was 56.2%.

Take `C/C(=N\NC(=O)CSc1nc2ccccc2c(=O)n1CCc1ccc(S(N)(=O)=O)cc1)c1ccccn1`: the growth in [1] was 26.8%; in experiment [2], 31.5%; in experiment [3], 74.5%; in experiment [4], 46.6%; in [5], 31.8%; in experiment [6] it was 50.7%. Moreover, the growth in experiment [7] is 24.9%; in experiment [8] it was 19.5%; in experiment [9], 13.8%; in [10], 37.6%; in [11], 47.2%; in experiment [12], 30.5%. In addition, the growth in [13] was 38.5%; in experiment [14], 29.8%; in experiment [15], 34.5%; in experiment [16] it was 21.2%; in experiment [17], 37.6%; in experiment [18], 20.6%. Further, the growth in [19] is 17.7%.

For the compound `COc1ccccc1/C(C)=N/NC(=O)CSc1nc2ccccc2c(=O)n1Cc1ccc(S(N)(=O)=O)cc1`, the growth was 97.6% in [1]; 114% in [2]; 89.7% in experiment [3]; 93.3% in [4]; 103% in experiment [5]; 111% in experiment [6]. Also, the growth is 97.5% in experiment [7]; 97.4% in experiment [8]; 89.9% in experiment [9]; 114% in experiment [10]; 106% in [11]; 85.6% in experiment [12]. The growth in experiment [13] was 102%; in [14], 77.3%; in experiment [15], 96.1%; in experiment [16] it was 105%; in experiment [17], 85.4%; in experiment [18] it was 94.5%. Further, the growth in [19] is 97%.

Regarding `Cc1cccc(NC(=O)Nc2ccc(-n3cnc4cc(-c5ccc(O)cc5)ccc43)cc2)c1`, the growth was 18.8% in experiment [1]; 28.4% in experiment [2]; 69.2% in experiment [3]; 28% in experiment [4]; 26.5% in [5]; 31.2% in experiment [6]. For the same compound, the growth in [7] was 14.4%; in experiment [8], 27.3%; in [9], 30.6%; in [10], 44%; in experiment [11], 18.1%; in experiment [12], 35.8%. For the same compound, the growth in experiment [13] is 23%; in [14] it was 27.2%; in [15], 21.8%; in [16], 16.1%; in [17], 35%; in [18], 17.8%. Also, the growth in [19] is 13.1%.
